# Shown are actives, neighbours in structure and some others; about 10% of the full set was active somewhere.
# VP16 counter: VP16 counterscreen qHTS for inhibitors of ROR gamma transcriptional activity. Potency, µM (titrated, usually from 53.6 µM), inactives show top-dose activity, negative = inhibition, usual class: inhibitors. Drosophila S2 Gal4-VP16 UAS-luciferase, luminescence, 20 h. 3.5% of 310,000 active;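 note: Gal4-VP16 expression switched on by copper sulfate through the metallothionein promoter; % is set by controls: 0 for no effect and ±100 for the full control effect; nearly all actives have a fitted effect of over 50% in size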
# SW480 rerep: A quantitative high throughput screen for small molecules that induce DNA re-replication in SW480 colon adenocarcinoma cells | SW480 DNA re-replication, Hoechst DNA content imaging, 48 h | Potency, µM (top dose mostly 46.1 µM), for the others: at the highest dose re-replication activation, usual class: activators | 1.8% of 340,000 active | AID 624297, 2012; note: % of control where 0% means no effect; nearly all actives have a fitted effect of over 55% in size
#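 Compounds, transferred as 23 nL by pin tool, were incubated with cells for 48 hr; DNA content per nucleus was then quantified by Hoechst staining and fluorescence plate imaging.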
# MCF10A rereplic: A quantitative high throughput screen for small molecules that induce DNA re-replication in MCF 10a normal breast cells | MCF 10A DNA re-replication, Hoechst nuclear intensity, 48 h | Potency, µM (top dose mostly 46.1 µM), without a hit: top-dose activity, positive = re-replication, most hits filed as activators | 2.9% of 350,000 active | AID 624296, 2012; note: % of control where 0% means no effect; nearly all actives have a fitted effect of over 50% in size
# KB-V1 cytotox: qHTS assay for MDR1-selective chemotherapeutics: Primary screen using the drug-selected MDR subline cells KB-V1; KB-V1 MDR cells viability, CellTiter-Glo, 72 h; Potency, µM (doses to about 46.1 µM), most hits filed as cytotoxic; 3.4% of 400,000 active; AID 1347076, 2019; note: % is set by controls: 0 for no effect and ±100 for the full control effect; nearly all actives have a fitted effect of over 60% in size
#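 KB-V1, DMEM (no phenol red) + 10% FBS; cpd pin-transferred, titration series; 72 h, 37 degrees C; CellTiter-Glo, luminescence. Data normalized, curve-fit.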
# KB-3-1 tox: qHTS assay for MDR1-selective chemotherapeutics: Primary screen using the parental adenocarcinoma cell KB-3-1. Potency, µM (top dose mostly 46.1 µM), hits mostly cytotoxic. 1.4% of 400,000 active. AID 1347075, 2019. KB-3-1 viability, CellTiter-Glo ATP luminescence, 72 h; note: % is set by controls: 0 for no effect and ±100 for the full control effect; nearly all actives have a fitted effect of over 60% in size
#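 Viability of parental KB-3-1 cells, measured by CellTiter-Glo luminescence, followed a 72 h incubation at 37 °C with pinned compounds in phenol-red-free DMEM containing 10% FBS.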
# RORg inh: qHTS for inhibitors of ROR gamma transcriptional activity. Nuclear receptor ROR-gamma (Mus musculus), P51450. Potency, µM (doses to about 53.6 µM), for inactives: top-dose activity change, negative = inhibition, hits mostly inhibitors. 5.4% of 310,000 active. Drosophila S2 Gal4-RORgamma UAS-luciferase reporter, 20 h; note: % is set by controls: 0 for no effect and ±100 for the full control effect; nearly all actives have a fitted effect of over 60% in size
# Target sequence (P51450 whole entry, looked up, the tested form may be a part): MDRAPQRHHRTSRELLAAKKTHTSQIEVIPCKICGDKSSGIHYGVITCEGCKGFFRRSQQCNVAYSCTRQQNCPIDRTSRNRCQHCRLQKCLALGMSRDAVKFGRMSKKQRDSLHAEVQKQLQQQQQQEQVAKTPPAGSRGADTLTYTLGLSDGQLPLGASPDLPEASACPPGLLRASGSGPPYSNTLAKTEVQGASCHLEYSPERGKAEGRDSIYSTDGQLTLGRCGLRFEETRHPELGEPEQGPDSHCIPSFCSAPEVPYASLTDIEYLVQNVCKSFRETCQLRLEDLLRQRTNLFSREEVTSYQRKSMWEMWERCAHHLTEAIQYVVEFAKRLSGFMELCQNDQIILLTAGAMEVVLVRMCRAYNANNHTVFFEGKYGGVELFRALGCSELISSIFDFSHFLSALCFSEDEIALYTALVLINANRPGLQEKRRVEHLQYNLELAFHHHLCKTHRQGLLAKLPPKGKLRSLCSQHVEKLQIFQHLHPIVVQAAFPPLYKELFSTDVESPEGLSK
#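 Luminescence from a UAS-regulated Photinus luciferase reporter in stably transfected Drosophila Schneider cells is measured; decreased signal marks ROR gamma inhibition. Fusion expression is induced by 700 uM copper sulfate for 20 hr.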
# * hit, by the source's call; i = inactive; ? = inconclusive; / = no result shown. Calls come from the whole dose curve; as a rule, active = well fitted curve in the direction sought with a large enough effect; inconclusive = small, poorly fitted or top-dose-only effect, or another doubt; inactive = no such curve, though single readings can be large; an effect the other way counts as inactive or inconclusive. Potency is the fitted concentration of half-maximal effect.
SMILES,VP16 counter,SW480 rerep,MCF10A rereplic,KB-V1 cytotox,KB-3-1 tox,RORg inh
O=C(NC(=S)Nc1cccc(NC(=O)c2ccc(Cl)cc2Cl)c1)c1cccs1,11.2µM*,-3.7%,10.9%,?,i,20µM*
Cc1nnc(SCc2cc(=O)oc3ccc4ccccc4c23)n1Cc1ccccc1,-2.9%,1.7%,15.9%,16.4µM*,i,44.5%
N#C/C(=C\c1ccccc1[N+](=O)[O-])C(=O)NC1CCCCC1,8.91µM*,?,?,i,?,?
Cc1ccc2scc(N3CCCC(C)C3)c(=O)c2c1 (centres undefined),/,/,/,i,i,/
O=C(CCC1N=C2c3ccccc3N=C(SCc3ccccc3F)N2C1=O)NC1CCCCC1 (centres undefined),/,/,/,?,i,/
O=C(Cc1ccc(Cl)cc1)Nc1nc2ccccc2[nH]1,7.08µM*,9.3%,6.3%,i,i,0.282µM*
COc1cc(OC)c(OC)cc1/C=C/c1nc2ccccc2o1,/,/,/,i,i,/
CSc1ccc(/C=C/c2ccc3cccc(O)c3n2)cc1,?,23.5%,20.6µM*,?,i,4.47µM*
Cc1ccccc1NC(=S)N/N=C/C(C)c1ccccc1 (centres undefined),8.91µM*,-14.7%,-1.5%,i,i,1.78µM*
CCc1nnc(N/N=C/c2ccccc2Cl)n1N,?,11.2%,22.4%,i,i,?
Cc1onc(-c2ccccc2)c1-c1n[nH]c(=S)n1-c1ccccc1Cl,15.8µM*,-2.6%,3.8%,i,i,4.47µM*
COc1ccc(C(=O)Nc2nc3ccc(OC)cc3s2)cc1,4.47µM*,?,?,i,i,1.41µM*
O=[N+]([O-])c1ccc(/C=N/n2cn[nH]c2=S)cc1,?,-22.0%,-16.7%,i,i,12.6µM*
Cc1c(Cl)cccc1NC(=S)Nc1ccccn1,?,-0.9%,1.2%,i,i,1µM*
COc1ccccc1CNC(=O)c1cc2cc(C)ccc2n1C,/,/,/,i,i,/
Cc1cc([N+](C)(C)C)cc(C)c1/C=C/c1ccnc2ccccc12,/,/,/,i,i,/
Cc1ccc(NC(=O)Cn2cc(S(=O)(=O)N3CCC(C)CC3)c3ccccc3c2=O)c(Br)c1,/,/,/,i,i,/
COc1ccc(-c2cc(C(=O)Nc3ccn(Cc4ccc(C)cc4)n3)no2)cc1OC,/,/,/,i,i,/
CCOC(=O)c1c(S(=O)(=O)N2CCC(C(=O)Nc3ccc(C)cn3)CC2)c(C)n(C)c1C,/,/,/,?,i,/
CCc1nc(SCC(=O)c2ccccc2)c2ccccc2n1,-0.3%,-5.7%,?,i,i,-1.0%
COc1ccc(F)cc1-c1cc(NC=O)c2ncc(-c3cccc(C(F)(F)F)c3)n2c1,/,/,/,?,23.1µM*,/
CCCCn1c(NC(=O)c2ccccc2)c(C#N)c2nc3ccccc3nc21,?,-1.5%,0.7%,5.17µM*,?,?
CC(C)NC(=O)c1ccccc1NC(=O)/C=C/c1cccc([N+](=O)[O-])c1,7.94µM*,-1.0%,-8.6%,?,?,?
Cc1cc(C)cc(Nc2cc(C)nc3nc(-c4ccco4)nn23)c1,/,/,/,i,i,/
COC(=O)c1cccc(NC(=O)/C=C/c2ccc([N+](=O)[O-])cc2)c1,-15.8%,1.9%,-1.5%,i,i,-2.6%
COc1ccc(-c2cnc3c(NC=O)cc(-c4ccc(S(C)(=O)=O)cc4)cn23)cc1OC,/,/,/,i,?,/
Cc1nc([N+](=O)[O-])c(Br)n1CC(=O)c1ccc(Cl)cc1,?,?,14.6µM*,?,18.4µM*,10µM*

# Source: PubChem BioAssay
